Measurements: PubChem BioAssay AID488969 (Vanderbilt High Throughput Screening Facility, 2010)
Over roughly 110,000 compounds, “z-score” has its median near -0.1; the highest 2% begin near 2. The list comes from a sample in which the highest values are over-represented; it also holds similar structures and randomly drawn compounds. Activity calls are given as the source filed them.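 Rule for the calls: active = z-score in the third read window above 3 or below -3; inactive = the rest.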

Biological target: Metabotropic glutamate receptor 8 (Rattus norvegicus) (UniProt P70579)
Sequence (P70579 whole entry, looked up): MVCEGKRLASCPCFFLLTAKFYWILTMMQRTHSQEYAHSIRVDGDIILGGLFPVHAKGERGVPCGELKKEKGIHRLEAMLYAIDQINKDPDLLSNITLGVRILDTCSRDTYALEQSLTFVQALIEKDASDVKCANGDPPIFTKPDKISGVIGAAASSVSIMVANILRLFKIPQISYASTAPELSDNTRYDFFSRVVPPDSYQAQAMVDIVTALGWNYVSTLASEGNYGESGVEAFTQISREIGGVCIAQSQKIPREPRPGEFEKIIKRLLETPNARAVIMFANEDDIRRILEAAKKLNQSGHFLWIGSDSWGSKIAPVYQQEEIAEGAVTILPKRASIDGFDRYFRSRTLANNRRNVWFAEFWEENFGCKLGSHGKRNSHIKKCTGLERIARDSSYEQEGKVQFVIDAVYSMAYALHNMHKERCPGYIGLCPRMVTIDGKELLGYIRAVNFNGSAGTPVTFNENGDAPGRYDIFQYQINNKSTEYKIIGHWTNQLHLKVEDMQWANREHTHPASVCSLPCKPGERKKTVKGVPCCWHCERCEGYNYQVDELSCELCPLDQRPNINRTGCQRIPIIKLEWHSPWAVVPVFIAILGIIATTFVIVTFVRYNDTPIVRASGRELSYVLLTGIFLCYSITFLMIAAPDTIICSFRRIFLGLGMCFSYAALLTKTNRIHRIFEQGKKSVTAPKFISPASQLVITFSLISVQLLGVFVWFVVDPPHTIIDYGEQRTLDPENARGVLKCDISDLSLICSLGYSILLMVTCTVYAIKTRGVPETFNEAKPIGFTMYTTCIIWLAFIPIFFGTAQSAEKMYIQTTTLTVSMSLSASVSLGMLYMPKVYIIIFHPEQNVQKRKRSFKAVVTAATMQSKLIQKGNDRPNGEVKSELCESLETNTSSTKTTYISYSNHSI
Assay: mGluR8 Gi/Go-coupled signaling modulation – cell-based, rat, thallium flux, HTS, primary screen (AID 488969)
Settings: HEK293 rat mGluR8, GIRK (G protein-gated inwardly rectifying potassium channel) thallium flux, FluoZin2; at 10 µM; stronger effect = higher value; submaximal glutamate (EC20) added with thallium

With COc1ccc(C2C(C(N)=O)=C(C)Nc3nc(-c4cccc(Cl)c4)nn32)cc1OC (stereo not given) the z-score was 4.01 (active).
For S=c1[nH]cnc2scc(-c3ccccc3)c12, the z-score was 13.1 (active).
In the case of Cc1ccc(-c2csc3nc[nH]c(=S)c23)cc1C, the z-score is reported as 15.9 (active).
For Fc1ccccc1NC(=S)NN(Cc1ccccc1)c1ccccc1, the z-score was 5.03 (active).
In the case of O=C(NNC(=O)c1cccnc1SCc1cccc([N+](=O)[O-])c1)c1ccccn1, the z-score is reported as 3.29 (active).
With S=c1[nH]nc(-c2ccc(Br)o2)n1Cc1ccccc1 the z-score was 3.42 (active).
For C1CCC2(CC1)OCC1(CO2)COC2(CCCCC2)OC1, the z-score was 3.83 (active).
For CCCn1nnnc1NC(=O)c1ccc2ccccc2c1, the z-score was 8.08 (active).
With CCN=c1scc(-c2ccco2)n1/N=C/c1ccc(O)cc1 the z-score was 6.24 (active).
For O=C(COc1ccccc1)NC(=S)Nc1cccc([N+](=O)[O-])c1, the z-score was 11.8 (active).
O=C(COc1ccccc1)NC(=S)Nc1ccc2c(c1)Cc1ccccc1-2 was tested, and the z-score was 6.86 (active).

Compared with COc1ccc(OC)c(C2C(C(N)=O)=C(C)Nc3nc(-c4cccc(Cl)c4)nn32)c1 (stereo not given), COc1cccc(C2C(C(N)=O)=C(C)Nc3nc(-c4cccc(Cl)c4)nn32)c1 (stereo not given) is lower in z-score: 1.16 for the first, -0.342 for the second.

Compared with CC1=C(C(N)=O)C(c2cccnc2)n2nc(-c3cccc(Cl)c3)nc2N1 (stereo not given), CC1=C(C(N)=O)C(c2cccs2)n2nc(-c3cccc(Cl)c3)nc2N1 (stereo not given) is higher in z-score: 0.192 for the first, 2.14 for the second.

Going from COc1ccc(C2C(C(N)=O)=C(C)Nc3nc(-c4ccccc4)nn32)cc1OC (stereo not given) to COc1ccc(C(=O)Cn2nnc(-c3ccccc3F)n2)cc1, the z-score falls from 0.875 to -0.251.

Going from Cc1nc2ccccn2c1C(=O)NN=C1C2CC3CC(C2)CC1C3 to CCc1nnc(NC(=O)c2cc(S(=O)(=O)N3CCN(c4ccccc4)CC3)ccc2Cl)s1, the z-score falls from -0.259 to -0.438.

First: O=c1[nH]cnc2scc(-c3ccc(-c4ccccc4)cc3)c12
Second: O=c1[nH]cnc2scc(-c3ccccc3)c12
The z-score of the first is higher: 0.454 for the first, 0.259 for the second.

Going from O=c1[nH]cnc2scc(-c3ccc(F)cc3)c12 to Cc1ccc(-c2csc3ncnc(-n4nnc5ccccc54)c23)cc1C, the z-score rises from -0.0775 to -0.0158.

Compared with O=C(CSCCc1ccccn1)Nc1ccc(Br)cn1, O=C(CCn1c(=O)sc2ccccc21)Nc1ccon1 is lower in z-score: -0.0969 for the first, -0.246 for the second.

Compared with CCCOc1c(Br)cc(/C=N/O)cc1OC, CCCCOc1c(Br)cc(/C=N/O)cc1OCC is higher in z-score: -0.858 for the first, 2.8 for the second.

Going from CCOc1cc(/C=N/O)cc(Br)c1OCC to CCN=c1scc(-c2ccco2)n1/N=C/c1ccc(OC)c(O)c1, the z-score rises from -0.564 to 0.709.

Compared with CCOc1ccc(NC(=O)CN2CCN(CC(=O)Nc3ccc(F)c(F)c3)CC2)cc1, O=C(COc1ccccc1)Nc1ccc2c(c1)Cc1cc(NC(=O)COc3ccccc3)ccc1-2 is lower in z-score: -0.0841 for the first, -0.155 for the second.

Going from N#Cc1cnn(Cc2ccccc2)c1N to S=c1[nH]nc(-c2ccco2)n1Cc1ccccc1, the z-score rises from -0.318 to 0.271.

First: CCOC(=O)C1CCCN(Cc2nc(N)nc(Nc3ccc(Cl)cc3)n2)C1 (stereo not given)
Second: CCCn1nnnc1NC(=O)c1cc(Cl)ccc1Cl
The z-score of the first is lower: -0.508 for the first, 0.462 for the second.

Compared with CC(C)c1ccccc1NC(=S)NN(Cc1ccccc1)c1ccccc1, Cc1cccc(NC(=S)NN(Cc2ccccc2)c2ccccc2)c1C is higher in z-score: -0.164 for the first, -0.141 for the second.

Going from c1ccc(-c2ccc(-c3cnc4n3CCCCC4)cc2)cc1 to Cc1ccc(-c2n[nH]c(=S)n2Cc2ccccc2)cc1, the z-score falls from 0.704 to -0.277.

First: O=C(O)CCCCNS(=O)(=O)c1ccc(Cl)c(C(F)(F)F)c1
Second: COc1cc(NC(=O)CSCC(=O)Nc2cccc(C(F)(F)F)c2)c(Cl)cc1Cl
The z-score of the first is lower: -0.602 for the first, -0.193 for the second.

First: CC(C)OC(=O)CSc1nnc(SCc2cccc3ccccc23)s1
Second: CCCN(C(=O)CSc1cc(-c2ccccc2)c2ccc(OC)cc2n1)C1CCS(=O)(=O)C1 (stereo not given)
The z-score of the first is higher: -0.157 for the first, -0.403 for the second.

First: Cc1ccc(C(=O)NNC(=O)c2cccnc2SCc2cccc([N+](=O)[O-])c2)cc1
Second: O=C(NNC(=O)c1cccnc1SCc1cccc([N+](=O)[O-])c1)c1ccc(F)cc1
The z-score of the first is lower: -0.0883 for the first, 0.33 for the second.

Going from COc1cc(NC(=O)c2cc(OC)c(OC)c(OC)c2)c(OC)cc1NC(=O)CN1CCCCC1 to CC(C)Oc1cc(NC(=O)CSCC(=O)Nc2cccc(C(F)(F)F)c2)c(Cl)cc1Cl, the z-score rises from -2.33 to -0.183.

Going from CCN1/C(=C2\C(=O)N(C)C(=S)N2C)C=Cc2ccccc21 to Cc1cccc(-c2n[nH]c(=S)n2Cc2ccccc2)c1, the z-score rises from -0.543 to 1.74.

Going from S=c1[nH]nc(-c2cc3ccccc3o2)n1Cc1ccccc1 to Nn1c(SCc2ccccc2)nnc1-c1ccccn1, the z-score falls from 2.66 to 0.00631.

Going from CC(C)Cn1c(-c2ccc(Br)o2)n[nH]c1=S to CC(=O)NCCn1c(SCC(=O)NCC2CCCO2)nc2ccccc2c1=O (stereo not given), the z-score falls from 1.12 to 0.564.

First: C[N+]1(CC2COC3(CCCCC3)O2)CCCC1 (stereo not given)
Second: O=C(O)/C(=C\c1ccc(Br)cc1)c1ccc(S(=O)(=O)N2CCCCC2)s1
The z-score of the first is higher: -0.214 for the first, -0.862 for the second.

Compared with CCN(CC)S(=O)(=O)c1cccc(-c2nnc(C(=O)c3ccc(C(F)(F)F)cc3)o2)c1, CC(C)Oc1cc(NC(=O)CS(=O)CC(=O)Nc2cccc(C(F)(F)F)c2)c(Cl)cc1Cl (stereo not given) is higher in z-score: -0.091 for the first, 2.75 for the second.

First: CCCn1nnnc1NC(=O)c1cccs1
Second: CCOC(=O)C(Cc1ccccc1)NC(C)=O (stereo not given)
The z-score of the first is higher: 0.876 for the first, -0.16 for the second.

First: CSc1nc(Cc2ccc(Cl)cc2)nc2ccccc12
Second: CS(=O)(=O)N(CC(=O)Nc1ccccc1)Cc1ccc(Cl)cc1
The z-score of the first is lower: 0.221 for the first, 0.264 for the second.

Compared with CC(C)N=c1scc(-c2ccco2)n1/N=C/c1ccc(O)c(O)c1, Cc1ccc(OS(=O)(=O)c2ccccc2)c(/C=N/N=C2\NC(=O)C(C)S2)c1 (stereo not given) is lower in z-score: 1.68 for the first, -0.426 for the second.

Going from COc1ccc2c(-c3ccccc3)cc(SCC(=O)N(C)C3CCS(=O)(=O)C3)nc2c1 (stereo not given) to CCN(C(=O)CSc1cc(-c2ccccc2)c2ccc(OC)cc2n1)C1CCS(=O)(=O)C1 (stereo not given), the z-score falls from 2.36 to -0.108.

Going from O=C(CSc1nnc(Cc2ccccc2)n1-c1ccc(F)cc1)N1CCOCC1 to O=C(COc1ccccc1)Nc1ccc([N+](=O)[O-])cc1, the z-score falls from 0.477 to 0.423.

Going from O=S(=O)(Cc1cc(Cl)nc(-c2ccccc2)n1)c1ccccc1 to O=C(COc1ccccc1)NC(=S)Nc1cccc(NC(=O)c2ccccc2Cl)c1, the z-score rises from -0.303 to -0.164.

With COc1ccc(C(=O)NC(=S)Nc2ccc3c(c2)Cc2ccccc2-3)cc1 the z-score was 0.991.
